The sample as a whole holds a higher share of hits than the screen did.
Tgondii IFNg: blocks Toxoplasma gondii growth in the presence of IFN-gamma; AID 1259416; activity change, negative = inhibition, % (test concentration not listed); 69,000 tested, 3.8% active; Toxoplasma gondii growth in IFN-gamma-treated host cells; hits give low values; in the data active = activity change below about -70%, passing the limit was not always enough;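 also: host cells are HeLa cells infected with Toxoplasma gondii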
The depositor's hits bear a star; ! = repeats disagree.

SMILES	Tgondii IFNg
COc1ccc(-c2nc3c(s2)CN(C(=O)Nc2ccc(C)cc2C)CC3)cc1	53
Cc1cc(C)nc(N2CCC(CNC(=O)c3cc(C(C)(C)C)[nH]n3)CC2)n1	-77*
COc1ccc(OC)c(CNC(=O)c2nc(N3CCOCC3)c3ccccc3n2)c1	-40
O=C1c2ccc3c4c(ccc(c24)C(=O)N1c1ccccn1)C(=O)N(c1ccccn1)C3=O	-90*
CO[C@@H]1CN(C)C(=O)c2ccc(NC(=O)c3nc4ccccc4s3)cc2OC[C@@H](C)N(Cc2cccnc2)C[C@H]1C	-85*
O=C(Nc1ccc(F)cc1)N1CC(=O)N2[C@@H](CO)[C@H](c3ccc(-c4cccc(F)c4)cc3)[C@@H]2C1	-36
CCN(CC)c1ccc(/C=N/NC(=O)c2ccc(O)cc2)cc1	15
CCOc1ccc(CNC(=O)c2nc(Nc3ccccc3)c3ccccc3n2)cc1	-52
CCc1ccc(NC(=O)Cn2c(=O)ccc3cc(S(=O)(=O)N4CCCC4)ccc32)cc1	-46
CC(=O)NCCC1CN(Cc2cnn3c(C)cc(C)nc23)CCO1 (stereo not drawn)	1
COc1ccc(S(=O)(=O)Nc2ccc3c(c2)C(=O)N([C@@H](C)CO)C[C@@H](C)[C@@H](CN(C)Cc2ccc(C(F)(F)F)cc2)OCCCC[C@@H](C)O3)cc1	-109*
Nc1c(NCc2ccccc2)c(=O)c1=O	28
C=CCn1c(SCc2ccccn2)nc2c([nH]c3ccccc32)c1=O	30
CC[C@@H](C(=O)O)[C@@H]1O[C@@H]([C@@H](C)[C@H](O)[C@H](C)C(=O)[C@H](CC)[C@H]2O[C@]3(C=C[C@@H](O)[C@]4(CC[C@@](C)(C5CC[C@](O)(CC)[C@H](C)O5)O4)O3)[C@H](C)C[C@@H]2C)[C@@H](C)C[C@H]1C (stereo partly drawn)	-81*
COc1cc(N2CCC(N3CCN(C)CC3)CC2)ccc1Nc1ncc(Cl)c(Nc2ccccc2S(=O)(=O)C(C)C)n1	-83*
Cc1ccc2c(c1)C(=O)N(CC(=O)Nc1cn[nH]c1C)CC1(CCOCC1)O2	-17
COc1ccc(OC)c(S(=O)(=O)N2CCC3(CC2)Nc2cc(C)ccc2-n2cccc23)c1	11
Cc1cc(C)n(Cc2nc(-c3ccc(NC(=O)c4ccc(C)c(F)c4)cc3)oc2C)n1	17
COc1ccc(-c2nc(C)c(CCNC(=O)C(=O)Nc3c(C)cccc3C)s2)cc1OC	-15
CN1CC(=O)N(c2ccsc2)CC12CCN(CC(=O)O)C2 (stereo not drawn)	3
COC(=O)c1cc2c(cc1NC(=O)c1nc(-c3ccc(C)cc3)n3c1CCCCC3)OCO2	284
CCN1c2cc(C)ccc2-n2cccc2C12CCN(S(=O)(=O)c1cc(OC)ccc1OC)CC2	-103*
CNC(=O)COc1ccccc1-c1ccc(-n2cccn2)cc1	12
CC(C)(C)NC(=O)N1CCC(Nc2nccc(C(F)(F)F)n2)CC1	-62
CCCCN(C)C(=O)c1cc(-c2cnc(N3CCOCC3)nc2)cn1CC1CC1	-67
SMILES	Tgondii IFNg
COc1ccc(S(=O)(=O)N(C)C[C@@H]2Oc3c(NC(=O)c4nc5ccccc5s4)cccc3C(=O)N([C@H](C)CO)C[C@@H]2C)cc1	-40
COC(=O)[C@H]1C[C@@H](O)CCN1S(=O)(=O)c1ccc(F)cc1F	1
CCCc1sc(Nc2ccc(C(=O)OC)cc2)nc1-c1ccccc1	91
CCC(=O)OCCSc1nc2ccccc2o1	55
Cc1cc(C)c(Cn2nc(C(C)(C)C)cc2C(=O)Nc2ccc3c(c2)OCO3)c(C)c1	-99*
Cc1ccccc1CSCC(=O)Nc1c[nH]c(=O)[nH]c1=O	15
N#Cc1cnc(Sc2nnc(-c3ccc(Cl)cc3)n2Cc2ccccc2)nc1N	-42
C[C@@H]1CCCCO[C@H](CN(C)C(=O)Nc2ccc(C(F)(F)F)cc2)[C@H](C)CN([C@H](C)CO)C(=O)c2cc(NS(=O)(=O)c3cn(C)cn3)ccc2O1	-83*
CCn1cc(CN2CCN(C(=O)c3ccnc(N4CCOCC4)c3)CC2)c(C)n1	14
COc1ccc(C(c2ccccc2)N2CCN(C(=O)C(C)n3ccnc3)CC2)cc1 (stereo not drawn)	0
CNC(=O)[C@H]1C[C@H]2CCN(S(=O)(=O)N(C)C)C[C@H]2O1	99
COC(=O)c1ccc(S(=O)(=O)NCc2csc3ccc(Cl)cc23)n1C	-57
CCn1ccnc1CN1CCc2[nH]cnc2C1c1cccn1-c1ncccn1 (stereo not drawn)	-2
CC(=O)c1c[nH]c2ccc(C)cc2c1=O	13
Cc1cc(C(=O)Nc2cccc(NC(=O)Cc3ccccc3)c2)n[nH]1	-75*
CCc1ccc(-c2noc(-c3c(O)c4ccc(F)cc4[nH]c3=O)n2)cc1	73
COc1ccccc1-c1ccc2c(c1)[C@@H]1[C@@H](CCN1C(=O)C1CCC1)[C@H](CO)N2	-72*
Fc1ccc(CN(C/C=C/c2ccco2)Cc2ccncc2)cc1	21
CCCNC(=O)Cn1ncc2c(N3CCN(c4ccccn4)CC3)ncnc21	45
Cc1nn(C)cc1CN1CC[C@@H]2OCCN(C(=O)c3ccncc3)[C@@H]2C1	3
CC1CCN(c2nc(-c3ccccc3)ns2)CC1	329
O=C(NCc1ccc(N2CCCC2=O)cc1)c1cccc(Cl)c1	-3
CCc1[nH]c2ccc(CNc3ncc(F)c(N4CCOCC4)n3)cc2c1C	-48
Cc1sc(NC(=O)C(C)C)c(C(=O)N[C@@H]2C[C@@H](CO)N(C)C2)c1C	0

Source: PubChem BioAssay
